# Source: PubChem BioAssay AID686979 (National Center for Advancing Translational Sciences (NCATS), 2013)
# The whole screen tested about 420,000 compounds, of which about 50,000 (12%) were called active. A call without a number means that no potency is given here. Inconclusive results (about 26%) are left out. The call rests on the fitted dose curve; in most records, active means well fitted inhibition curve with a large enough effect; inconclusive means small, poorly fitted or top-dose-only effect; inactive means flat fitted curve, though single readings scatter. The full list was thinned out, with actives kept by preference.
# Assay: qHTS for Inhibitors of human tyrosyl-DNA phosphodiesterase 1 (TDP1): qHTS in cells in presence of CPT; further: nearly all actives have a fitted effect of over 55% in size
# Settings: chicken DT40 Tdp1-/-;hTDP1 cells + 20 nM CPT, ATP luminescence, 48 h; series mostly up to 46.2 µM
# How it was run: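 Chicken DT40 Tdp1-/- cells complemented with human TDP1, 400 cells/well, exposed to compounds plus 20 nM camptothecin for at least 48 h at 37 C; viability read as ATP content by CellTiter-Glo luminescence.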
# Potency means the concentration at half of the fitted maximal effect.
row,Structure (SMILES),Potency
1,O=C(CNC(=O)c1cccnc1)N/N=C/c1cccnc1,inactive
2,CC(=O)c1nnn(-c2ccc(Cl)cc2C#N)c1C,inactive
3,c1ccc2c(c1)CSc1sccc1C2=C1CCNCC1,20.6 µM (active)
4,Cc1cn([C@H]2C[C@H](O)[C@@H](/C=C/C(=O)NCCCc3ccccc3)O2)c(=O)[nH]c1=O,inactive
5,Cn1nc(C(F)(F)F)c2cc(NC(=O)OCC(C)(C)C)sc21,inactive
6,CCOC(=O)c1ccc(NC(=O)c2csc3c2CCCCC3)cc1,25.9 µM (active)
7,O=C(CCCCCNC(=O)c1ccccc1)N/N=C/c1ccccc1,inactive
8,CCOc1cc(CN2CCCC(CO)(Cc3ccc(F)cc3F)C2)ccc1OC (configuration not stated),inactive
9,C=CCOC(=O)C1=C(C)NC(SCC(=O)OCC)=C(C#N)C1c1ccc(C)cc1 (configuration not stated),inactive
10,Cc1cccc(N2CCN(C(=O)c3ccccc3NC(=O)C3CCCCC3C(=O)O)CC2)c1 (configuration not stated),inactive
11,CCOC(=O)Nc1ccc2c(c1)N(C(=O)CCN1CCN(CCO)CC1)c1ccccc1CC2,inactive
12,Cn1c(CNC(=O)c2ccco2)nnc1SCC(=O)N1CCN(c2ccccc2)CC1,inactive
13,CCC(CC)C(=O)N1CCN(c2cccc(C)c2C)CC1,14.6 µM (active)
14,CN1C=CC=C/C1=C1\SC(=S)N(Cc2ccccc2)C1=O,inactive
15,COc1ccccc1CCC(=O)NNC(=O)c1ccncc1,inactive
16,CC(C)OCCCNC(=O)c1ccc(C2SCC(=O)N2Cc2ccco2)cc1 (configuration not stated),inactive
17,O=C(NNC1=NCCC1)c1cccc(S(=O)(=O)N2CCCCC2)c1,inactive
18,CCOC(=O)c1c(NC(=O)CSc2cn(CCNC(=O)c3cccc(C(F)(F)F)c3)c3ccccc23)sc2c1CCC2,inactive
19,N#Cc1cccc(OC(=O)c2ccc3c(=O)n4c(nc3c2)CCC4)c1,inactive
20,CCCCN(C(=O)c1ccc(C)o1)c1c(N)n(CCCC)c(=O)[nH]c1=O,inactive
21,CC1(C(=O)NS(=O)(=O)c2cccc(OC(F)F)c2)CCN1C(=O)C1CC1 (configuration not stated),inactive
22,COc1cc(OC)cc(-c2nc3nc(C)c(CCC(=O)Nc4ccccc4)c(C)n3n2)c1,14.6 µM (active)
23,COc1ccc(NC(=O)NCc2ccc3c(c2)OCO3)c(OC)c1,inactive
24,CCc1ccc(C2C(C#N)=C(N)N(N(C)C)C3=C2C(=O)CCC3)s1 (configuration not stated),inactive
25,CC(C)=CCC/C(C)=C/C(=O)O,inactive

row,Structure (SMILES),Potency
1,CN(C)C(CNC(=O)c1cc2ccccc2o1)c1ccccc1 (configuration not stated),inactive
2,O=C(CN1CCN(Cc2ccccc2)CC1)Nc1ccc(F)c(F)c1,inactive
3,CC[C@H](C)[C@@H](C(=O)N1CCNCC1)n1cc([C@@H](N)Cc2ccc(O)cc2)nn1,inactive
4,CCOc1ccc(S(=O)(=O)NCc2ccc3c(c2)OCO3)cc1C,inactive
5,O=C(CNC(=O)c1ccccc1F)OCC(=O)c1c[nH]c2ccccc12,inactive
6,Oc1ccc(N=Cc2c(O)ccc3ccccc23)cc1,inactive
7,Cc1cc(C(=O)NC2CCCc3c2cnn3-c2cccc(C)c2C)c(C)o1 (configuration not stated),13 µM (active)
8,COc1ccccc1C(=O)NCC(=O)OCC(=O)Nc1nnc(-c2ccccc2)o1,inactive
9,CCOC(=O)c1cnc(-n2nc(C)cc2C)nc1-n1nc(C)cc1C,inactive
10,C[C@@H]1CN([C@@H](C)CO)C(=O)c2cc(NC(=O)C3CC3)ccc2O[C@H]1CN(C)C,inactive
11,CCOc1ccc(C(C)C)cc1S(=O)(=O)n1nc(C)cc1C,16.4 µM (active)
12,CCc1nn(CCCN2CCN(c3cccc(Cl)c3)CC2)c(=O)n1CCOc1ccccc1,11.6 µM (active)
13,Cc1ccc(CNC(=O)C(=O)c2cn(CC(=O)N3CCCC3)c3ccccc23)cc1,inactive
14,c1ccc(CNc2ncncc2-c2cccnc2)cc1,inactive
15,Cc1cc(C)c(S(=O)(=O)c2ccc(F)cc2C)c(=O)[nH]1,inactive
16,CCn1nc(C)c(CNC(=O)C2CCC(=O)N(Cc3cccc(F)c3)C2)c1C (configuration not stated),inactive
17,COc1ccc(C(=O)NC(=S)NNC(=O)c2c(-c3ccccc3)noc2C)cc1,inactive
18,CC(NC(=O)CN(C)S(=O)(=O)c1ccc(F)cc1)C1CC2CCC1C2 (configuration not stated),inactive
19,CC(C)CN1CCNC(=O)C1CC(=O)N(C)CC1CCOCC1 (configuration not stated),inactive
20,Cc1cccc(NC(=O)CSc2nnc(-c3ccco3)o2)c1,inactive
21,COc1ccccc1CNC(=O)C(Cc1ccccc1)NS(=O)(=O)c1ccc2c(c1)oc(=O)n2C (configuration not stated),20.6 µM (active)
22,CCOC(=O)c1c(C)oc2nc(C)nc(Nc3ccc(CC)cc3)c12,inactive
23,CCN1C(=NCc2ccc(OC)cc2)N[C@@H](CCc2ccccc2)[C@H](C(=O)NCc2ccc(OC)cc2)[C@H]1C,18.4 µM (active)
24,CCCCC(CC)CNC(=O)C1CCN(S(=O)(=O)c2cccc3nsnc23)CC1 (configuration not stated),inactive
25,NC(=O)CSc1nnc(-c2cccc(S(=O)(=O)N3CCOCC3)c2)o1,inactive

row,Structure (SMILES),Potency
1,CCc1ccc(NS(=O)(=O)c2ccc3[nH]cc(C(=O)NCCc4cccc(C)c4)c(=O)c3c2)cc1,inactive
2,N#Cc1cccc(CSc2ncnc(N)n2)c1,inactive
3,O=C(O)C1=NN(c2c(F)c(F)cc(F)c2F)C(=O)CC1,inactive
4,Cn1c(N)c(C(=O)COC(=O)COc2ccc(Cl)cc2)c(=O)n(C)c1=O,inactive
5,O=C(C1CCN(Cc2ccc(Cl)cc2)CC1)N1CCN(Cc2ccc3c(c2)OCO3)CC1,23.1 µM (active)
6,O=C(Cc1ccc(F)cc1)N1CCN=C1SCc1cccc([N+](=O)[O-])c1,inactive
7,COc1ccc(S(=O)(=O)N2CCN(C(=O)N(C)C)C2C)cc1 (configuration not stated),inactive
8,Cc1onc(NC(=O)c2ccc([N+](=O)[O-])o2)c1Br,inactive
9,CC(C)Cn1c(N)c(C(=O)COC(=O)CN2C(=O)C3CC=CCC3C2=O)c(=O)n(C)c1=O (configuration not stated),16.4 µM (active)
10,ONC(=Nc1ccc(Cl)cc1)c1ccccc1Cl,inactive
11,COc1cccc(N(CC(=O)NCc2ccccc2)C(=O)CCC(=O)Nc2nccs2)c1,inactive
12,Cc1ccc2c(c1)C(O)(CC(=O)c1cccc(-n3cccc3)c1)C(=O)N2 (configuration not stated),inactive
13,CC1CN(C(=O)CCC(=O)NCCCN2CCC(Cc3ccccc3)CC2)c2cc(Cl)ccc2O1 (configuration not stated),20.6 µM (active)
14,S=C(NCC1CCCO1)N1CCN(c2ccc(Cl)c(Cl)c2)CC1 (configuration not stated),20.6 µM (active)
15,CC1CCN(CCC(=O)Nc2ccccc2)CC1,inactive
16,O=C(CN1CCCCCC1)Nc1ccc(Cl)cc1F,inactive
17,COc1ccc(NC(=O)CC2C(=O)NC3CCCCC3N2C(=O)c2ccc(F)cc2)cc1 (configuration not stated),inactive
18,CC(C)N(C(=O)Cn1c(SCC(=O)N2CCN(c3ccccc3)CC2)nc2ccccc21)C(C)C,inactive
19,COc1ccc(C)cc1NC(=O)CSc1nnc2ccc(-c3ccccn3)nn12,inactive
20,COc1cc(C(=O)N2CCOCC2)cc(OC)c1OC,inactive
21,COc1ccccc1N1CCN(Cc2cc(OC)c3c(c2)OCO3)CC1,inactive
22,COc1cccc(NC(=O)N(Cc2cn(C)c3ccccc23)C2CCCCCC2)c1,5.8 µM (active)
23,CCOC(=O)c1sc(NC(=O)c2sc(C)nc2C)nc1C,inactive
24,Clc1ccc(-n2nnnc2-c2cnc(-c3ccccn3)nc2-c2cccs2)cc1,6.51 µM (active)
25,Cc1cc(C)c2oc(C(=O)Nc3ccc(S(=O)(=O)Nc4nccc(C)n4)cc3)cc(=O)c2c1,inactive

row,Structure (SMILES),Potency
1,O=c1oc2ccccc2c(=O)c2ccccc12,inactive
2,CCCSc1nc2[nH]ncc2c(=O)[nH]1,inactive
3,COC(=O)CSC1=C(C#N)C(c2ccccc2OC)C(C(=O)OC)C(=O)N1 (configuration not stated),inactive
4,COc1ccc(-c2ccc(CN3C(CC(C)C)C(=O)N(Cc4cn(CC5CCCCC5)nn4)CCS3(=O)=O)cc2)cc1 (configuration not stated),18.4 µM (active)
5,O=C(O)c1ccccc1-c1cccc2nncn12,inactive
6,CCN1CCN(C(=O)CSc2ccc(C)cc2)CC1,inactive
7,CC(C)n1c(=O)[nH]c2cc(C(=O)Nc3ccccc3)ccc21,inactive
8,COCCNC(=O)c1onc(CSc2cccc(C)c2)c1C(=O)O,inactive
9,COC(=O)[C@@H]1C[C@@]2(O)[C@@H](O)[C@@H](O)[C@@H](O)C[C@H]2N1Cc1ccc(C)s1,inactive
10,COc1ccc(S(=O)(=O)N2CCCC(C(=O)Nc3ccc(NC(=O)c4ccccn4)cc3)C2)cc1 (configuration not stated),7.31 µM (active)
11,CC1(C)NC(=O)N(CC(=O)N2CCN(S(=O)(=O)c3ccccc3F)CC2)C1=O,inactive
12,O=C(COC(=O)CCc1ccc(S(=O)(=O)N2CCOCC2)cc1)Nc1cccc(Cl)c1,inactive
13,CCc1nnc(NS(=O)(=O)c2ccc(NC(=O)c3cccc(OC(F)(F)C(F)F)c3)cc2)s1,inactive
14,Cc1nn(C)cc1C(=O)c1ccccc1,inactive
15,O=C(c1cn(-c2ccccc2)nc1-c1cc2ccccc2oc1=O)N1CCOCC1,inactive
16,COc1ccc(/C=C2\SC(=S)N(CCC(=O)Nc3ccccn3)C2=O)cc1OC,inactive
17,COc1ccccc1C(=O)NCCC(=O)NC1=NCCS1,inactive
18,Cc1cc(C)c(NC(=S)N2CCCC2C(=O)O)c(C)c1 (configuration not stated),inactive
19,N#C/C(=C/c1ccc(Cl)cc1)NC(=O)c1ccccc1,inactive
20,COc1ccc(Br)cc1CNC(=O)c1cc(=O)[nH]c2ccc(S(=O)(=O)N3CCCC3)cc12,inactive
21,COc1ccc(-c2cnc(SCCNC(=O)c3ccc4c(c3)OCO4)[nH]2)cc1,inactive
22,Cc1ccc(O)c(-c2cc(C(=O)Nc3c(C)n(C)n(-c4ccccc4)c3=O)[nH]n2)c1,inactive
